From paper PMC4336329 (PLoS ONE, 2015)
The whole screen tested about 310,000 compounds, of which about 2,200 (0.71%) showed an effect of 50% or more. The effect is printed as a negative number. This excerpt belongs to a sample that is enriched for strong results.

target: human ether-à-go-go-related gene (hERG) potassium channel (human, UniProt Q12809); test: primary screen, population patch clamp on CHO cells stably expressing hERG; higher = less effect of the substance
Sequence (Q12809 whole entry, looked up): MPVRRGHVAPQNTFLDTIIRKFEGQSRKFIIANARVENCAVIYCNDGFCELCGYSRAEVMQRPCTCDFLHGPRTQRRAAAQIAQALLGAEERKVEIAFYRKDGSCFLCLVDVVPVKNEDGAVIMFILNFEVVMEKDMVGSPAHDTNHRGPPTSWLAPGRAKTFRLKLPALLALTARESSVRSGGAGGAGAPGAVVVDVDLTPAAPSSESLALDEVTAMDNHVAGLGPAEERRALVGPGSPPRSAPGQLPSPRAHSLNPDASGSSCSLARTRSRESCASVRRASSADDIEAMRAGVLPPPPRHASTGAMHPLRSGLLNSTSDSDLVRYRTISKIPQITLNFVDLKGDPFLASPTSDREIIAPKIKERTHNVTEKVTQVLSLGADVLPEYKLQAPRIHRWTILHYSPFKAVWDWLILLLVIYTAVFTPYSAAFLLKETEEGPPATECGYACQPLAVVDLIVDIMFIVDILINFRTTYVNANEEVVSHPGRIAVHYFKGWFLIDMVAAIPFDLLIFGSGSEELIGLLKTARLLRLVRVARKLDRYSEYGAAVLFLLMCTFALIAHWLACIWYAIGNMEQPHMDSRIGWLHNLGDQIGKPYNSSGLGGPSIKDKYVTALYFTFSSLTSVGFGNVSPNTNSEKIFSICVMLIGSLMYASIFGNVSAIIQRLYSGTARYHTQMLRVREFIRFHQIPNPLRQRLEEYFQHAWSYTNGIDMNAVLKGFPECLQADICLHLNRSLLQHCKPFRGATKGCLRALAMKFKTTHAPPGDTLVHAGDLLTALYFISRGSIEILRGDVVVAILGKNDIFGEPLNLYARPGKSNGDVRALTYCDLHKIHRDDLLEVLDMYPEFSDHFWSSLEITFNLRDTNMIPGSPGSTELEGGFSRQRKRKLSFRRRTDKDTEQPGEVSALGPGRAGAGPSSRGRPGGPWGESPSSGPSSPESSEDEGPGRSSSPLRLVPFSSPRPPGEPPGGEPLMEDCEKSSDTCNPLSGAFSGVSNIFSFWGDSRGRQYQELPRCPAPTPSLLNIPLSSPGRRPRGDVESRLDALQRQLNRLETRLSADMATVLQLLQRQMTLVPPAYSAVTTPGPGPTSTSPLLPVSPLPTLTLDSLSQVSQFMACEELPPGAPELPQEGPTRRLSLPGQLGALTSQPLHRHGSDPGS

SMILES	hERG current change (%, negative = inhibition) at 1uM [%]
O=C(CN1CCN(CCO)CC1)Nc1ccc(Cl)cc1C(=O)c1ccccc1	-80.7
CCOC(=O)C1(CCOc2ccccc2)CCN(Cc2ccc3c(c2)OCCO3)CC1	-25.8
OCCC1CN(C2CCC2)CCN1Cc1ccc(F)c(F)c1 (stereo not drawn)	12.1
COc1ccc(C(=O)C2CCCN(Cc3cccn3-c3ccc(Cl)cn3)C2)c(OC)c1 (stereo not drawn)	-45.8
COc1cc(NC(c2ccccc2)c2ccccc2)cc(OC)c1OC	5.7
Cc1nnc(C)c2c(C)n(C(C)c3ccccc3)c(C)c12 (stereo not drawn)	-1.28
O=c1oc(-c2ccco2)nc2sc3c(c12)CCCC3	11.5
Cn1c(CSCc2ccccc2Cl)nnc1SCC(=O)Nc1nccs1	2.67
CC(CN1C(C)CCCC1C)OC(=O)c1ccccc1Br.Cl (stereo not drawn)	4.15
O=C(c1ccc(C(F)(F)F)cc1)C1CCCN(Cc2ccncc2)C1 (stereo not drawn)	-7.99
COCCCNCCCCOc1ccc(Br)cc1C.O=C(O)C(=O)O	-24
CN(c1ncnc(N)c1[N+](=O)[O-])C1CCCCC1	12.5
CC1CC(C)(C)NC(=S)N1CCCC(=O)N1CCN(c2ccc(F)cc2)CC1 (stereo not drawn)	-4.06
CCCCNC(=O)c1cc2c(=O)n3cccc(C)c3nc2n(Cc2ccncc2)c1=N	-75.4
Cc1cc(NC(=O)CCC(=O)NNC(=O)c2ccc(C(C)(C)C)cc2)no1	6.49
CCOC(=O)N1CCC(NC(=O)c2cc(C(=O)Nc3ccc(OC)c(OC)c3)ccc2CO)CC1	4.41
CCN(CC)c1ccc(NC(=O)C2CCC(CNc3c(N4CCCC4)c(=O)c3=O)CC2)c(C)c1 (stereo not drawn)	13.6
Cc1nc([N+](=O)[O-])cn1CC(=O)Nc1ccc(Cl)cc1	14.3
O=C(Cn1cnc2cc([N+](=O)[O-])ccc2c1=O)Nc1ccccc1Cl	6.18
COc1ccc(S(=O)(=O)NCC2CCCN(C(=O)c3cccnc3C)C2)cc1 (stereo not drawn)	14
O=C(c1ccc(OC2CCN(CCCc3ccccc3)CC2)cc1)N1CCCC1	-55.2

SMILES	hERG current change (%, negative = inhibition) at 1uM [%]
COc1ccc(C2C=C(Nc3ccccc3)C(=O)N2c2ccccc2)cc1OC (stereo not drawn)	20.1
COc1ccc(N=C2SC(C(=O)O)CC(=O)N2Cc2ccc(OC)c(OC)c2)cc1 (stereo not drawn)	10.8
CN(CC(=O)Nc1ccccc1Cl)C(=O)COC(=O)c1nc(Cl)c(Cl)c(Cl)c1Cl	9.88
Cc1cccc(-n2c(SCC(=O)NC3CCCC3)nnc2-c2ccoc2C)c1	-68.6
CCOc1ccc(C(C)=O)cc1CN1C(=O)NC2(CCCCCC2)C1=O	13.5
Cc1ccc2c(c1)nnn2C1CCN(CC(=O)N2CCN(c3ccc(F)cc3)CC2)CC1	-52.5
C/C=C(\C)C(=O)OC1c2c(ccc3ccc(=O)oc23)OC(C)(C)C1OC(C)=O (stereo not drawn)	-54.7
CCOc1ccccc1NC(=S)N(CCCN1CCOCC1)Cc1cn(C)c2ccccc12	5.62
COc1cccc(Nc2ncc(C#N)c(N)n2)c1	12.9
COc1ccccc1N1CCN(CC(=O)c2ccc(F)cc2)CC1.Cl	16.7
COc1cccc(CC2(CO)CCCN(C/C=C/c3ccccc3OC)C2)c1 (stereo not drawn)	-32.8
CCc1ccc(CN2CCC(n3nccc3NC(=O)c3cccc(F)c3)CC2)cc1	-78.3
Cc1cc(C)cc(NC(=O)CCNS(=O)(=O)c2ccc3c(c2)oc(=O)n3C)c1	9.33
CCC(Oc1ccc2c(c1)C(=O)CC(C)(C)O2)C(=O)NCCN1CCCCCC1.O=C(O)C(=O)O (stereo not drawn)	-9.15
O=C(CN1CCCC1)Nc1ccccc1Sc1ccc(Cl)cc1	-0.77
NC(=O)NCc1ccc(F)cc1	4.8
O=C(CCn1nnc2ccccc2c1=O)N[C@@H](Cc1c[nH]c2ccccc12)C(=O)O	11.6
CCN(CC1CCCO1)C(=O)c1cc(COc2ccc(F)cc2F)on1 (stereo not drawn)	2.73
COc1ccc(OC)c(-n2c(CNC3CCN(Cc4ccccc4)CC3)nc3ccccc3c2=O)c1	-69.9
CCOC(=O)C1(CCCc2ccccc2)CCN(C2CCCC2)CC1	-66.1
CCCCOc1ccc(Cc2c(COCC)[nH]c(=S)[nH]c2=O)cc1	13

SMILES	hERG current change (%, negative = inhibition) at 1uM [%]
O=C(O)CCN(CCC(=O)O)c1nnc(SCc2ccccc2)s1	11.7
N=c1c2c(ncn1Cc1ccco1)Oc1cc(O)ccc1C2c1ccccc1 (stereo not drawn)	-69.5
N#Cc1nc(COc2ccc(Cl)cc2)oc1N1CCN(Cc2ccccc2)CC1	10.2
CC1(c2nnc(-c3ccncc3)o2)CC(c2ccccc2)=NO1 (stereo not drawn)	16.4
CC(C)[C@H](NC(=O)N1CC(=O)Nc2ccccc21)C(=O)Nc1nccs1	24.4
CCOC(=O)C1(CCc2ccccc2)CCN(Cc2nccn2CC)CC1	-47.2
CCCN(CCC)CCCNC(=O)C1CCN(S(=O)(=O)c2cccc3nsnc23)CC1	12.5
ON1C2CCCCC2N(O)C1c1c(F)c(F)c(F)c(F)c1F (stereo not drawn)	17.7
CC(/C=N/n1c(-c2ccco2)n[nH]c1=S)=C\c1ccco1	13.9
CC(C)CC(C)NC(=O)c1ccc(C(F)(F)F)cc1 (stereo not drawn)	10.6
Cc1cc(C(=O)N(C)CC2CCCN(CCc3ccc(F)cc3)C2)c(C)o1 (stereo not drawn)	-71.6
Cc1ccc(C(=O)c2c3ccc(C(F)(F)F)cc3[n+]([O-])n2CCC(N)=O)cc1	-28.8
COc1ccccc1C(=O)Nc1c(C(=O)N(CCN(C)C)Cc2ccco2)oc2ccccc12	-27.4
CCOc1cc(C(=O)Nc2cccc3ncccc23)cc(OCC)c1OCC	-2.81
CCCN(CC1CC1)C(=O)CSc1nnc(-c2cc(-c3cccs3)nc3ccccc23)o1	6.71
N/C(Cc1ccc([N+](=O)[O-])cc1)=N\OC(=O)c1ccc2ccccc2c1	4.74
Cc1ccc(N2CC(C(=O)Oc3cccc(N4C(=O)CCC4=O)c3)CC2=O)cc1 (stereo not drawn)	-8.29
N#Cc1nc(Cc2ccccc2)oc1N1CCCC1	4.79
COc1ccc2[nH]cc(CCNC(=O)CCC3CCCCC3)c2c1	1.77
CCOc1ccccc1N1CCN(C(=O)c2cc(-c3cc(OC)ccc3OC)nc3ccccc23)CC1	8.96
O=C(/C=C/c1ccccc1)N1CCN(C(=O)c2ccco2)CC1	-13.1

SMILES	hERG current change (%, negative = inhibition) at 1uM [%]
CCOc1ccc(NC(=O)CN2CCN(S(=O)(=O)c3ccc(Cl)cc3)CC2)cc1	10.8
CN1CCN(C(=O)CCC(=O)NCc2ccc(F)cc2)CC1	9.84
O=C(NCc1ccncc1)/C(=C/c1cccc([N+](=O)[O-])c1)NC(=O)c1ccccc1	-31.2
O=C(COc1ccc([N+](=O)[O-])cc1)Nc1ccc(S(=O)(=O)N2CCOCC2)cc1	-55.1
CCOC(=O)C1(Cc2ccccc2)CCN(Cc2cccc3c2OCO3)CC1	1.36
O=C(c1ccco1)N1CCN(Cc2nnc(-c3cccc(Br)c3)o2)CC1	-51.6
O=C(CCOc1ccccc1)Nc1ccnn1C1CCN(Cc2ccc(O)cc2)CC1	-3.76
CCOC(=O)C1(Cc2ccc(Cl)cc2)CCN(C(=O)c2cscn2)CC1	-12.4
Cc1cc[n+](CC(=O)Nc2cc(C(F)(F)F)ccc2Cl)cc1.[Cl-]	5.29
CCN1CCN(C(c2ccc(OC)cc2)C(O)C(=O)c2c[nH]c3ccccc23)CC1 (stereo not drawn)	-64.4
Br.CCn1c2c(c(=N)c3c1CCC3)CCCC2	4.22
COc1ccc(/C=N/NC(=O)c2cccc(Br)c2)cc1CN1CCOCC1	-38.5
Cc1c(C#N)c2ccccc2n1CC(=O)NC(C)c1ccccc1 (stereo not drawn)	4.94
COc1cccc(NC(=O)CCNC(=O)C2CCN(S(=O)(=O)c3ccc(F)cc3)CC2)c1	14.9
CCOC(=O)C1=C(c2ccccc2)Nc2ncnn2C1c1cccc(OC)c1OC (stereo not drawn)	21.4
CCOC(=O)C1CCCN(c2nc(C)nc3c2oc2ccccc23)C1.Cl (stereo not drawn)	8.69
CC(C)Oc1ccc(C(=O)OCC(=O)NCCNC(=O)COC(=O)c2ccc(OC(C)C)cc2)cc1	8.62
CCN1CCN(C(=O)C2CCN(Cc3nc(-c4cccc(Cl)c4)oc3C)CC2)CC1	-21
CCN(C(=O)CSc1n[nH]c(-c2cccs2)n1)C1CCS(=O)(=O)C1 (stereo not drawn)	11.8
O=C(Nc1cccc(-c2cccc(F)c2)c1)C1CCN(C2CCOCC2)CC1	-67.8
Cc1ccccc1N1CCN(C2CCCN(C(=O)c3cc(CC(C)C)nn3C)C2)CC1 (stereo not drawn)	5.95
